From PubChem BioAssay (Tox21) come the findings set out here.

SMILES strings stand for the structures. Inconclusive results are not listed. A call without a number means that no potency is given here. A number with no mark means an inactive call. Active and inactive are the calls of the source. Calls come from the whole dose curve; as a rule, active = well fitted curve in the direction sought with a large enough effect in the repeat runs; inconclusive = weak or mixed curves; inactive = no such curve, though single readings can be large; an effect the other way counts as inactive or inconclusive.
Note: nearly all actives have a fitted effect of over 50% in size.
Potency is the fitted concentration of half-maximal effect.

Sequence of Voltage-gated inwardly rectifying potassium channel KCNH2 (Homo sapiens) (Q12809 whole entry, looked up): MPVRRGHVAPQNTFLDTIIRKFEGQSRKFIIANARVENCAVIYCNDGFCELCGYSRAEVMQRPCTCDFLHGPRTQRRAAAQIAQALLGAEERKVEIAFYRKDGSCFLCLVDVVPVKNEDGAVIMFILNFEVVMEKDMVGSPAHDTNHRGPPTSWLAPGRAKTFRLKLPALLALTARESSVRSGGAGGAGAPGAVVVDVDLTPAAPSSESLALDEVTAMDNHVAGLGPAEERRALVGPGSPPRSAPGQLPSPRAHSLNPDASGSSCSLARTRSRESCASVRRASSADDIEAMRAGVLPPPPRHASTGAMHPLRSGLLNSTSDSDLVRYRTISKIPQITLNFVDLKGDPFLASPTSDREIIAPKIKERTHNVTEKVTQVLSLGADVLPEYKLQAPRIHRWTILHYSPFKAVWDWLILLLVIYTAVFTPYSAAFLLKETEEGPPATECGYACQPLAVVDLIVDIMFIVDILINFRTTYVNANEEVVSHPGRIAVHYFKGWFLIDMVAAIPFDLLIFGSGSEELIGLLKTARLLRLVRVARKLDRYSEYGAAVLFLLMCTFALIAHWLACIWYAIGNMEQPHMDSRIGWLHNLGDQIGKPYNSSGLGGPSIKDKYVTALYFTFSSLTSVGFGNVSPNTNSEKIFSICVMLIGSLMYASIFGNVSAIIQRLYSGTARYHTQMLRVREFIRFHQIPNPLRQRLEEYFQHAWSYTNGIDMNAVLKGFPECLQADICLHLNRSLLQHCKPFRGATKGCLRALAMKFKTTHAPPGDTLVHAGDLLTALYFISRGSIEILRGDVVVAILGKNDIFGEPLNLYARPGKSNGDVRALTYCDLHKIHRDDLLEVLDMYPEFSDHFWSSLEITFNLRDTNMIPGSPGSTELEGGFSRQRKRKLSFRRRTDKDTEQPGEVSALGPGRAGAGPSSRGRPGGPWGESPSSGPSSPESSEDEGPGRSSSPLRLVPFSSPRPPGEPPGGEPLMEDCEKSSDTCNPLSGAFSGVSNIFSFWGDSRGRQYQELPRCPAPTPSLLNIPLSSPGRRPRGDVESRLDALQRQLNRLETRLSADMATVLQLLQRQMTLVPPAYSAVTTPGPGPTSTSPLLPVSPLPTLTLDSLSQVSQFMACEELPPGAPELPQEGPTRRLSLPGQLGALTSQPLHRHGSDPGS

One assay has as its target Voltage-gated inwardly rectifying potassium channel KCNH2 (Homo sapiens) (UniProt Q12809). As to the kind of experiment: Human Ether-a-go-go-Related Gene (hERG) channel small molecule antagonists: fluorescence cell-based qHTS assay (AID 1671200).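 For activity change, negative = inhibition: hERG-expressing U2OS cells given a thallium stimulus after FluxOR II dye loading.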 The settings on record: hERG-U2OS cells, FluxOR thallium flux fluorescence; series mostly up to 76.8 µM. In a few lines: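 In this thallium-flux screen, overnight-cultured U2OS cells bearing the channel are dye-loaded in darkness for an hour, rested 10 min at room temperature, and then monitored kinetically at 480/540 nm for two minutes post-stimulus.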
In general terms: The hERG channel carries a current that helps repolarise heart muscle cells.
In the case of `C=CC(=O)OCC(Br)CBr` (stereo not given), the Potency entry is “inactive”.

With `Clc1cccc(Cl)n1`, the Potency result is “inactive”. With `O=C(Nc1ccc([N+](=O)[O-])cc1)Nc1ccc([N+](=O)[O-])cc1` (tested in a mixture with another compound), the Potency entry is “inactive”.

For the compound `C/C=C/C(=O)C1=C(C)C=CCC1(C)C`, the Potency result is “inactive”. Still for that read-out and setting: the value for `CCOc1ccc([N+](=O)[O-])cc1` was “inactive”; that for `CC(C)(c1ccc(Oc2ccc(N)cc2)cc1)c1ccc(Oc2ccc(N)cc2)cc1` was “inactive”. Turning to `CCCCCCCCSCc1cc(C)c(O)c(CSCCCCCCCC)c1`, the Potency entry is “inactive”. As for `CCNc1nc(NC(C)(C)C)nc(OC)n1`, the Potency entry was “inactive”. In the case of `CC/C=C(\C)C=O`, the Potency result was “inactive”. As for `Cn1c(=O)[nH]c2ncn(C)c2c1=O`, the Potency result was “inactive”. For `CCC(O)CO` (stereo not given), the Potency entry is “inactive”. For the compound `COc1c(Br)cc(Br)c(C)c1Br`, the Potency result is “inactive”.

With `NC(=O)C1CO1` (stereo not given), the Potency entry was “inactive”.

In the case of `[Cl][Sc]([Cl])[Cl]`, the Potency entry was “inactive”. Same read-out and setting: the value for `C=CC(=O)O[C@H]1C[C@@H]2CC[C@@]1(C)C2(C)C` was “inactive”; that for `C1CCSC1` was “inactive”. As for `COc1cc(C(C)C)ccc1C`, the activity change, negative = inhibition was -1.11% [at 15.8 µM].

Regarding `CCCCCCCCCCCCS(=O)(=O)Cl`, the activity change, negative = inhibition was 1.06% [at 15.8 µM]. For `CCCCCCCCCC[N+](C)(CCCCCCCCCC)CCC[Si](OC)(OC)OC`, the Potency is 2.45 µM (active). Still for that read-out and setting: the value for `CC(=O)CC(N)=O` was “inactive”; that for `N#CCCOCCC#N` was “inactive”; that for `CN(C[C@@H](CC[N+]12CCC(C3CCCCC3)(CC1)CC2)c1ccc(Cl)c(Cl)c1)C(=O)c1cc(C(F)(F)F)cc(C(F)(F)F)c1` was “inactive”. On to `CCCC(C)C=O` (stereo not given), for which the Potency result was “inactive”.

Regarding `C/C=C/C(=O)OCC(C)C`, the Potency entry was “inactive”. Still for that read-out and setting: the entry for `[Cl][Eu]([Cl])[Cl]` is “inactive”. Consider `C=C[Si](C)(C)Cl`, for which the activity change, negative = inhibition is -2.91% [at 6.97 µM].

Consider `C=C(C)C1CCC(C)CC1O` (stereo not given), for which the Potency entry was “inactive”.

Consider `Clc1ccc2c(Cl)ccnc2c1`, for which the Potency result was “inactive”. Consider `SC1CCCCC1`, for which the Potency entry was “inactive”. On the same count and under the same terms, the entry for `CC(C)c1ccc2sc3ccccc3c(=O)c2c1` is “inactive”; for `COc1cccc(-c2ccc(/C=C\CN3CCCCCC3)cc2Cl)c1` it is 1.22 µM (active). Still for that read-out and setting: the value for `CCc1c(C)cc(N)c(CC)c1N` was “inactive”.

On to `CC1=CC[C@@H](C(C)(C)O)CC1`, for which the Potency result was “inactive”. The same measure, in the same setting: the value for `CCOC(=O)[C@H](C)O` was “inactive”; that for `O=C1OC(=O)c2cc(-c3ccc4c(c3)C(=O)OC4=O)ccc21` was “inactive”.

The target of the next assay is Cytochrome P450 3A4 (Homo sapiens) (UniProt P08684). As to the kind of experiment: Cytochrome P450 Family 3 Subfamily A Member 4 (CYP3A4) small molecule antagonists: luciferase reporter qHTS assay (AID 1671201). To be noted: P450-Glo CYP3A4 enzyme, luciferin luminescence, 1 h; series mostly up to 115 µM. The method in brief: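 CYP3A4 activity was followed with a P450-Glo proluciferin substrate. Test compounds in DMSO were preincubated 10 min; NADPH regeneration then ran 1 h, and light output was read 20 min after detection reagent.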
Sequence of Cytochrome P450 3A4 (Homo sapiens) (P08684 whole entry, looked up): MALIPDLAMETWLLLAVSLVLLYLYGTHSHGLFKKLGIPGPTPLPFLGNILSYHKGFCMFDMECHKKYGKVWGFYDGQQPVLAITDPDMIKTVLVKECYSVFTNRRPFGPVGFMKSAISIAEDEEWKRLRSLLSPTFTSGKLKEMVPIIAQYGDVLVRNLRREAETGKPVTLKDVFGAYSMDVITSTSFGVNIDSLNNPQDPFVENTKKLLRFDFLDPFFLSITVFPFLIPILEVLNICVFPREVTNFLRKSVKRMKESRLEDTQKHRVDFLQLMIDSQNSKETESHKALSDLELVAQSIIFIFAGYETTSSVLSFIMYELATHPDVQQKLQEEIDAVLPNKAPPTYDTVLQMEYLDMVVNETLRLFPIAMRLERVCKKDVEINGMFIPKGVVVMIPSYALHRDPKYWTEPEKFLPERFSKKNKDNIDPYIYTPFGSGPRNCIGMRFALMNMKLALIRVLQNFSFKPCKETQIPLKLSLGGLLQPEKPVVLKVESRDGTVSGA
For orientation: In a reporter assay the amount or activity of a reporter protein is the signal.
Regarding `C=CC(=O)OCC(Br)CBr` (stereo not given), the Potency result is “inactive”.

Consider `O=C1C=CC(=O)N1c1cccc(N2C(=O)C=CC2=O)c1`, for which the Potency result was “inactive”.

As to `Clc1cccc(Cl)n1`, the Potency entry is “inactive”. Still for that read-out and setting: the value for `O=C(Nc1ccc([N+](=O)[O-])cc1)Nc1ccc([N+](=O)[O-])cc1` (tested in a mixture with another compound) was “inactive”; that for `C/C=C/C(=O)C1=C(C)C=CCC1(C)C` was “inactive”; that for `CCOc1ccc([N+](=O)[O-])cc1` was 72.1 µM (active). The same measure, in the same setting: the value for `CC(C)(c1ccc(Oc2ccc(N)cc2)cc1)c1ccc(Oc2ccc(N)cc2)cc1` was 2.52 µM (active); that for `CCCCCCCCSCc1cc(C)c(O)c(CSCCCCCCCC)c1` was “inactive”; that for `CCNc1nc(NC(C)(C)C)nc(OC)n1` was “inactive”. Regarding `CC(Cc1ccc(O)c(O)c1)C(C)Cc1ccc(O)c(O)c1` (stereo not given), the Potency was 35.6 µM (active). The same measure, in the same setting: the entry for `CC/C=C(\C)C=O` is “inactive”.

On to `Cn1c(=O)[nH]c2ncn(C)c2c1=O`, for which the Potency result is “inactive”. For the compound `CCC(O)CO` (stereo not given), the Potency result is “inactive”.

Consider `COc1c(Br)cc(Br)c(C)c1Br`, for which the Potency result was “inactive”.

Turning to `NC(=O)C1CO1` (stereo not given), the Potency result is “inactive”. On the same count and under the same terms, the entry for `c1ccc(-c2ccccc2-c2ccccc2)cc1` is “inactive”; for `[Cl][Sc]([Cl])[Cl]` it is “inactive”; for `C=CC(=O)O[C@H]1C[C@@H]2CC[C@@]1(C)C2(C)C` it is “inactive”. `C1CCSC1`: the Potency result was “inactive”. On to `COc1cc(C(C)C)ccc1C`, for which the activity change, negative = inhibition was -0.0855% [at 23.6 µM]. `CCCCCCCCCCCCS(=O)(=O)Cl`: the activity change, negative = inhibition was -1.36% [at 23.6 µM]. Turning to `CCCCCCCCCC[N+](C)(CCCCCCCCCC)CCC[Si](OC)(OC)OC`, the Potency is 28.3 µM (active). Take `O=C1CCCCCCCCCCCCCC1`: the Potency was 35.6 µM (active).

On to `CC(=O)CC(N)=O`, for which the Potency result was “inactive”. Same read-out and setting: the entry for `N#CCCOCCC#N` is “inactive”. As for `O=C(O)CN(CCCN(CC(=O)O)CC(=O)O)CC(=O)O`, the activity change, negative = inhibition is -1.42% [at 23.6 µM]. As to `CN(C[C@@H](CC[N+]12CCC(C3CCCCC3)(CC1)CC2)c1ccc(Cl)c(Cl)c1)C(=O)c1cc(C(F)(F)F)cc(C(F)(F)F)c1`, the Potency is 2.24 µM (active). Same read-out and setting: the value for `CCCC(C)C=O` (stereo not given) was “inactive”; that for `C/C=C/C(=O)OCC(C)C` was “inactive”; that for `[Cl][Eu]([Cl])[Cl]` was “inactive”. `C=C[Si](C)(C)Cl`: the activity change, negative = inhibition is 0.89% [at 10.5 µM]. As for `C=C(C)C1CCC(C)CC1O` (stereo not given), the Potency entry was “inactive”.

`Clc1ccc2c(Cl)ccnc2c1`: the Potency result is “inactive”. Same read-out and setting: the value for `SC1CCCCC1` was “inactive”; that for `CC(C)c1ccc2sc3ccccc3c(=O)c2c1` was “inactive”; that for `COc1cccc(-c2ccc(/C=C\CN3CCCCCC3)cc2Cl)c1` was “inactive”. Same read-out and setting: the value for `CCc1c(C)cc(N)c(CC)c1N` was 15.9 µM (active). Same read-out and setting: the entry for `CC1=CC[C@@H](C(C)(C)O)CC1` is “inactive”; for `CCOC(=O)[C@H](C)O` it is “inactive”.

In the case of `O=C1OC(=O)c2cc(-c3ccc4c(c3)C(=O)OC4=O)ccc21`, the Potency result was “inactive”.
